Measured potencies and affinities stand elsewhere. The source made the active and inactive calls. How the calls were made is not given here.
Biological target: CAAX prenyl protease 2 (Homo sapiens) (UniProt Q9Y256)
Assay: inhibition of Ras-converting CAAX protease Rce1 – biochemical, yeast membranes, quenched-peptide fluorescence, cherry-pick, dose response (AID 588849)
Conditions: yeast membrane fractions expressing human Rce1, quenched-peptide fluorescence, 4 h; series mostly up to 10 µM

Sequence of CAAX prenyl protease 2 (Homo sapiens) (Q9Y256 whole entry, looked up): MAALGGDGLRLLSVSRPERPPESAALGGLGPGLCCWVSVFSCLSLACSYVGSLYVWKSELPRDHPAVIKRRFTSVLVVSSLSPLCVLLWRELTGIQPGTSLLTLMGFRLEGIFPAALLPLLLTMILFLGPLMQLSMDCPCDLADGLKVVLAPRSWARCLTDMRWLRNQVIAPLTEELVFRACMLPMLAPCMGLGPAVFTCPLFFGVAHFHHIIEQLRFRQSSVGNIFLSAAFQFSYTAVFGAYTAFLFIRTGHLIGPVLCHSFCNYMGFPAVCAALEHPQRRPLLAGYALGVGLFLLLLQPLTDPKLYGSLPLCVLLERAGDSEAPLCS

outcome, inactive:
CCCCN(CC)CCNC(=O)c1cc2c(-c3ccc(Cl)cc3)nn(C)c2s1
Cc1cccc(NS(=O)(=O)c2ccc(C)c(C(=O)OCC(=O)Nc3cc(C)on3)c2)c1
COC(=O)c1cnn2c3c(c(C)nc12)CCCC3
NC(=O)[C@H]1CC2(CC(c3cccc(NC(=O)COc4ccc(Cl)cc4)c3)=NO2)CN1C(=O)C(c1ccccc1)c1ccccc1 (stereo partly drawn)
COc1ccc(OC)c(Cc2nnc(CCC(=O)N3CCN(C4CCCC4)CC3)o2)c1
CCOC(=O)C[C@H]1c2ccccc2S(=O)(=O)N1Cc1cc(OC)c(OC)c(OC)c1
Cn1c(CN2CCOCC2)c(C#N)c2ccccc21
O=C(Nc1ncccn1)c1ccc([N+](=O)[O-])cc1
COc1ccccc1N1CCN(c2ncc(C(=O)N3CCN(c4cccc(Cl)c4)CC3)c3ccccc23)CC1
COc1cccc(-c2nc(C#N)c(N3CCN(C(=O)c4ccco4)CC3)o2)c1
O=C(Nc1cccc(-c2cn3ccccc3n2)c1)C1CC1
COc1ccc(-n2nc(C(=O)NCC(=O)N3CCC(C)CC3)c3ccccc3c2=O)cc1
CCCCNC(=S)N=Nc1c(O)n(Cc2ccccc2)c2ccccc12
Cn1c(CCNS(=O)(=O)c2ccccc2)nnc1SCc1cccnc1
Cc1cccc(-c2nnc(SCc3ccc(C#N)cc3)n2Cc2ccco2)c1
COc1ccccc1/C=C/C=N/NC(=O)CN1CCN(S(=O)(=O)c2ccc(C)cc2)CC1
CCOC(=O)C[n+]1ccc2c([nH]c3ccccc32)c1C
Cc1cc(N2CCN(C(c3ccccc3)c3ccccc3)CC2)n2ncnc2n1
O=C(c1cn(-c2ccccc2)nc1-c1cccs1)N1CCN(c2ccccc2)CC1
S=c1[nH]nc(-c2ccccc2)o1
CCn1cc(/C=C(\NC(=O)c2ccccc2Cl)C(=O)N2CCOCC2)c2ccccc21
CCC(C)(C)c1ccc(OCCCC[n+]2cccc(C)c2C)c(C(C)(C)CC)c1
CCc1cc(=O)oc2c3c(cc(OCC(=O)NCCCC(=O)O)c12)OC(C)(C)CC3
CCOC(=O)c1c(NC(=O)COc2ccccc2F)sc2c1CC(C)(C)NC2(C)C
CC1CCc2c(sc(NC(=O)COC(=O)c3ccccc3NCc3ccco3)c2C#N)C1 (stereo not drawn)
CCn1cc(/C=C(\NC(=O)c2ccccc2F)C(=O)N2CCCC2)c2ccccc21
COC(=O)C1CCCN1S(=O)(=O)c1ccc2ccccc2c1 (stereo not drawn)
COC(=O)c1sccc1NC(=O)CSc1nnnn1-c1ccccc1C
CC(C)N1CCN(Cc2ccc(OCc3ccccc3)cc2)CC1CCO (stereo not drawn)
CCOC(=O)c1sc2nc(C3CC3)cc(-c3ccc(F)cc3)c2c1N
COC(C[C@H](O)C[C@H](O)[C@@H](C)OCc1ccccc1)OC
Cc1ccc2nc(N(CCN(C)C)C(=O)c3ccc4ccccc4c3)sc2c1
O=C(c1cnc2n(c1=O)CCS2)N1CCN(C(c2ccccc2)c2ccc(Cl)cc2)CC1 (stereo not drawn)
CC1=C(C(=O)OCc2ccccc2)C(c2ccc(-c3ccccc3)cc2)NC(=O)N1CCCC(=O)O (stereo not drawn)
Cc1nn(CCC(=O)O)c2nc(-c3cccnc3)cc(C(F)(F)F)c12
Cc1ccc(C(=O)c2c3ccc(C(F)(F)F)cc3nn2CCC(N)=O)cc1
O=S(=O)(c1ccccc1)c1nc(-c2ccco2)oc1N1CCCCC1
CCn1cc(/C=C(\NC(=O)c2ccccc2F)C(=O)N2CCOCC2)c2ccccc21
